Test results: PubChem BioAssay AID1159580 (chemical genetic matrix, 2015)
“And” between values parts separate entries of the source, which are not always exact repeats. Equal values may be shown once. Hit rate of the full screen: of about 5,500 compounds, about 2,000 (36%) were called active. Another 18% or so got no clear call; they are omitted. Rule as the data show it: active = normalized growth mostly below about 0.91 (no sharp cut-off); inconclusive = no clear call, values can overlap the other calls; inactive = mostly above about 0.92. This is one part of the list.

Test: chemical genetic growth profiling, strain panel (AID 1159580);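 also: tested at 20 µM; growth read once vehicle control cultures reached saturation at 30 °C; 1 = growth at the plate median or of vehicle wells; lower values mean less growth of the strain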
Settings: S. cerevisiae deletion strains, growth OD

Measured: normalized growth

CC(N)CCCC(C)(C)O (centres undefined)
inactive: locus YAL013W, strain DEP1, hits give low values 0.998 | locus YAL021C, strain ccr4, hits give low values 0.973 | locus YAL026C, strain drs2, hits give low values 0.993 | locus YAL030W, strain snc1, hits give low values 0.989 | locus YBL061C, strain skt5, hits give low values 0.98 | locus YBR009C, strain hhf1, hits give low values 1.01 | locus YBR021W, strain FUR4, hits give low values 1.02 | locus YBR023C, strain chs3, hits give low values 0.98 | locus YBR171W, strain sec66, hits give low values 0.964 | locus YBR229C, strain ROT2, hits give low values 1.01 | locus YBR231C, strain swc5, hits give low values 0.976 | locus YBR279W, strain paf1, hits give low values 0.984 | locus YCL011C, strain gbp2, hits give low values 0.969 | locus YCL016C, strain dcc1, hits give low values 0.989 | locus YCL029C, strain bik1, hits give low values 1 | locus YCL061C, strain MRC1, hits give low values 0.971 | locus YCL069W, strain vba3, hits give low values 0.979 | locus YCR088W, strain abp1, hits give low values 0.973 | locus YDL005C, strain med2, hits give low values 0.983 | locus YDL035C, strain GPR1, hits give low values 1.02 | locus YDL040C, strain nat1, hits give low values 0.984 | locus YDL074C, strain BRE1, hits give low values 0.979 | locus YDL101C, strain DUN1, hits give low values 0.994 | locus YDL134C, strain PPH21, hits give low values 1.02 | locus YDL185W, strain tfp1, hits give low values 1.01 | locus YDL192W, strain arf1, hits give low values 1.01 | locus YDR001C, strain nth1, hits give low values 0.973 | locus YDR069C, strain doa4, hits give low values 0.981 | locus YDR101C, strain arx1, hits give low values 0.976 | locus YDR137W, strain rgp1, hits give low values 1.01 | locus YDR159W, strain sac3, hits give low values 0.975 | locus YDR162C, strain NBP2, hits give low values 1.01 | locus YDR195W, strain ref2 0.904 | locus YDR297W, strain sur2, hits give low values 0.975 | locus YDR318W, strain mcm21, hits give low values 1.01 | locus YDR334W, strain swr1, hits give low values 0.93 | locus YDR335W, strain msn5, hits give low values 0.985 | locus YDR388W, hits give low values 1.01 | locus YDR392W, strain spt3, hits give low values 0.905 | locus YDR502C, strain sam2, hits give low values 0.996 | locus YEL003W, strain gim4, hits give low values 0.97 | locus YEL037C, strain rad23, hits give low values 0.977 | locus YEL061C, strain CIN8 (second series), hits give low values 0.977 | locus YEL061C, strain CIN8, hits give low values 0.994 | locus YER015W, strain faa2, hits give low values 0.982 | locus YER016W, strain bim1, hits give low values 0.98 | locus YER110C, hits give low values 1.02 | locus YER111C, strain swi4, hits give low values 0.987 | locus YER155C, strain BEM2 (second series), hits give low values 0.972 | locus YER155C, strain BEM2, hits give low values 1 | locus YER167W, strain BCK2, hits give low values 1.01 | locus YFR010W, strain ubp6, hits give low values 0.978 | locus YGL078C, strain dbp3, hits give low values 1.01 | locus YGL086W, strain mad1, hits give low values 0.998 | locus YGL167C, strain pmr1, hits give low values 0.979 | locus YGL173C, strain kem1, hits give low values 0.983 | locus YGL227W, strain vid30, hits give low values 0.981 | locus YGL240W, strain doc1, hits give low values 0.979 | locus YGL248W, strain PDE1, hits give low values 1 | locus YGL253W, strain hxk2, hits give low values 0.977 | locus YGR135W, strain pre9, hits give low values 1.04 | locus YGR229C, strain SMI1, hits give low values 0.99 | locus YGR252W, strain gcn5, hits give low values 1.01 | locus YHR013C, strain ard1, hits give low values 0.959 | locus YHR027C, strain rpn1, hits give low values 0.969 | locus YHR030C, strain SLT2, hits give low values 1.01 and 1.08 | locus YHR079C, strain IRE1 (second series), hits give low values 1.01 | locus YHR079C, strain IRE1, hits give low values 1.08 | locus YHR094C, strain hxt1, hits give low values 1 | locus YHR129C, strain ARP1, hits give low values 1.01 | locus YHR142W, strain chs7, hits give low values 0.954 | locus YHR200W, strain rpn10, hits give low values 1.01 | locus YIL066C, strain RNR3, hits give low values 0.998 | locus YIL073C, strain SPO22, hits give low values 1.05 | locus YIL125W, strain kgd1, hits give low values 1 | locus YIR030C, strain dcg1, hits give low values 1.01 | locus YJL092W, strain hpr5, hits give low values 0.966 | locus YJL095W, strain BCK1 (second series), hits give low values 0.977 | locus YJL095W, strain BCK1, hits give low values 0.972 and 1.1 | locus YJL115W, strain asf1, hits give low values 0.939 | locus YJL129C, strain trk1, hits give low values 0.975 | locus YJL134W, strain LCB3, hits give low values 1.01 | locus YJL154C, strain vps35, hits give low values 0.978 | locus YJL164C, strain tpk1, hits give low values 1.01 | locus YJL166W, strain qcr8, hits give low values 0.987 | locus YJL168C, strain set2, hits give low values 0.997 | locus YJL187C, strain SWE1 (second series), hits give low values 0.974 | locus YJL187C, strain SWE1, hits give low values 0.994 | locus YJR043C, strain POL32, hits give low values 0.989
